High-throughput results from PubChem BioAssay.
Shown are actives, neighbours in structure and some others; about 4.7% of the full set was active somewhere.
tim10-1 inh: growth inhibitors of tim10-1 mutant yeast, primary screen, luminescence, uHTS. inhibition, % at 20 µM. S. cerevisiae tim10-1 ts strain growth, BacTiter-Glo, 24 h. AID 463190, 2010. 330,000 tested, 2.2% active;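 active = inhibition of at least 40%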;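 also: mutant grown at 25 °C; 0% = DMSO wells with yeast and 100% = wells holding no yeast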
TIM10 inh: growth inhibitors of isogenic TIM10 control yeast, primary screen, counter-screen for tim10-1 yeast inhibitor project, luminescence, uHTS; S. cerevisiae TIM10 strain growth, BacTiter-Glo luminescence, 24 h; inhibition, % at 10 µM; 330,000 tested, 1.4% active; AID 463195, 2010;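 active = inhibition of 40% or more at the single tested concentration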;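 also: wild-type TIM10 isogenic control strain grown at permissive 25 °C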
PfHsp90 yeast 2: growth inhibition of PfHsp90-expressing yeast, primary screen, antimalarial PfHsp90 inhibitor project, S. cerevisiae, BacTiter-Glo luminescence, single point, set 2; BacTiter-Glo ATP, 48 h; yeast lacking PDR1 and PDR3 efflux regulators; inhibition, % at 9.4 µM; 310,000 tested, 0.32% active;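 active = every replicate shows inhibition above about 80%, whatever the replicate mean, limit read from the data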;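 also: 0% = DMSO neutral controls and 100% = 20 µM radicicol positive controls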
ATG4B inh: ATG4B protease inhibitors, primary screen, biochemical, fluorescence, uHTS; Cysteine protease ATG4B (Homo sapiens), Q9Y4P1; ATG4B cleavage of LC3-PLA2, NBD-HPC fluorescence, 1 h; inhibition, % at 8.33 µM; 340,000 tested, 0.51% active; AID 504462, 2011; in the data active = inhibition above about 40%
Target sequence (Q9Y4P1 whole entry, looked up): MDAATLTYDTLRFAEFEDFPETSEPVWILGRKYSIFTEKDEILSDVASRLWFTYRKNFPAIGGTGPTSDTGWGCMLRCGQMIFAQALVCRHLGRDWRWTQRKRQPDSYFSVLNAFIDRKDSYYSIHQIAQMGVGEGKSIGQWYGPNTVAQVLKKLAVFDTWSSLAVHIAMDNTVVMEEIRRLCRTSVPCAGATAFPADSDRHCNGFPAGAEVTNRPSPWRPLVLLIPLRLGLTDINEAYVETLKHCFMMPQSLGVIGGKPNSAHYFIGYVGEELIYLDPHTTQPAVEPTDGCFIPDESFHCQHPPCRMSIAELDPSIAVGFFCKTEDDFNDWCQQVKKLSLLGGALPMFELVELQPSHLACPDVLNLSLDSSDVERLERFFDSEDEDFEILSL
SKKanGAS inh: S. pyogenes SKKanGAS growth inhibitors in kanamycin, primary screen, streptokinase expression inhibitor project, SKKanGAS strain, BacTiter-Glo luminescence. 6 h. inhibition, % at 7.5 µM. 300,000 tested, 1.3% active;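 active = mean replicate score, as percent of positive control median, at least 50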;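 also: strain carries kanamycin resistance gene driven by streptokinase promoter and grows in 40 µg/ml kanamycin; loss of luminescence reflects streptokinase promoter inhibition or plain growth inhibition; 0% = median of DMSO wells and 100% = positive control at its reference dose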
tim23-1 inh: growth inhibitors of tim23-1 mutant yeast, primary screen, luminescence, uHTS; S. cerevisiae tim23-1 growth, BacTiter-Glo luminescence, 24 h; inhibition, % at 20 µM; 330,000 tested, 1.3% active;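 active = growth inhibition of the mutant yeast at or above 50%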;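 also: temperature-sensitive mutant grown at 25 °C; plate controls were DMSO-treated mutant yeast for no effect and medium wells lacking yeast for full effect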
Starred values were filed as active, the others as inactive.

Cc1ccc(OCC(=O)Nc2nc(-c3ccccn3)cs2)c(C)c1 was read as tim10-1 inh 31, TIM10 inh -18, PfHsp90 yeast 2 5, ATG4B inh -3, SKKanGAS inh 97* and tim23-1 inh 46.
For Cc1cccc(N=C2NN=C(c3c(C)[nH]c4ccccc34)CS2)c1 the results were tim10-1 inh 34, TIM10 inh 12, PfHsp90 yeast 2 9, ATG4B inh -4, SKKanGAS inh 98* and tim23-1 inh 22.
For c1ccc(CCNc2nc(-c3cccnc3)cs2)cc1 the results were tim10-1 inh 31, TIM10 inh 25, PfHsp90 yeast 2 15, ATG4B inh -13, SKKanGAS inh 16 and tim23-1 inh 24.
`C#CCOCCOCCOCCNc1nc(N2CCN(C(=O)CCCCCCCCCCNC(=O)[C@@H](CCSC)n3cc(CCO)nn3)CC2)nc(N2CCN(C(=O)CCCCCCCCCCNC(=O)[C@H](CCCN=C(N)N)n3cc(C[C@@H](C)CC)nn3)CC2)n1` gave tim10-1 inh 21, TIM10 inh 13, PfHsp90 yeast 2 0, ATG4B inh 46* and tim23-1 inh 31.
For Cn1nc2c(c1C(=O)O)CCCC2 the results were tim10-1 inh 9, TIM10 inh 2, PfHsp90 yeast 2 11, ATG4B inh -12, SKKanGAS inh 0 and tim23-1 inh 13.
CC(=O)Nc1ccc(Oc2nc(-c3ccccn3)nc3ccccc23)cc1 was read as tim10-1 inh 17, TIM10 inh 18, PfHsp90 yeast 2 -8, ATG4B inh -9, SKKanGAS inh 3 and tim23-1 inh 2.
CC(C)(C)c1ccc(OCC(=O)Nc2ccc(C(=O)Nc3ccccc3C(=O)O)cc2)cc1 was read as tim10-1 inh -1, TIM10 inh 18, PfHsp90 yeast 2 0, ATG4B inh -1, SKKanGAS inh 83* and tim23-1 inh 16.
`Cc1ccsc1C(=O)Nc1nnc(-c2ccco2)o1` gave tim10-1 inh 1, TIM10 inh -2, PfHsp90 yeast 2 -17, ATG4B inh -8, SKKanGAS inh 83* and tim23-1 inh 4.
Screening Cc1cc(OCC(=O)c2cccc(C(F)(F)F)c2)n2cnnc2n1 returned tim10-1 inh 6, TIM10 inh 11, PfHsp90 yeast 2 11, ATG4B inh 7, SKKanGAS inh -4 and tim23-1 inh 6.
Cc1ccc(/C=C/C(=O)c2ccccc(=O)c2O)cc1C was read as PfHsp90 yeast 2 97*, ATG4B inh 15 and SKKanGAS inh 97*.
`COc1cc(Br)cc(/C=C/c2ccc3cccc(O)c3n2)c1OC` gave tim10-1 inh 26, TIM10 inh -4, PfHsp90 yeast 2 14, ATG4B inh -6, SKKanGAS inh 93* and tim23-1 inh 31.
CCCCN(C(=O)c1ccc(C)c(S(=O)(=O)N2CCOCC2)c1)c1c(N)n(CC(C)C)c(=O)[nH]c1=O was read as tim10-1 inh 1, TIM10 inh -1, ATG4B inh -3, SKKanGAS inh 21 and tim23-1 inh 5.
`Cc1cccc(COCC(CC(C)C)N2CCN(C(=O)c3ccc(C(F)(F)F)cc3)CCC2=O)c1` (stereo not given) gave tim10-1 inh 7, TIM10 inh 16, PfHsp90 yeast 2 11, ATG4B inh -1, SKKanGAS inh 10 and tim23-1 inh 20.
Screening Cc1cc(OCC(=O)O/N=C(\N)c2ccccc2)ccc1Cl returned PfHsp90 yeast 2 -2 and ATG4B inh 7.
For COc1cc(C2C(C#N)=C(N)OC3=C2C(=O)CC(C)(C)C3)cc([N+](=O)[O-])c1O (stereo not given) the results were tim10-1 inh -4, TIM10 inh 5, PfHsp90 yeast 2 -35, ATG4B inh 3, SKKanGAS inh 4 and tim23-1 inh 15.
CCC(C(=O)OCC(=O)Nc1cc(OC)ccc1OC)c1ccccc1 (stereo not given) was read as tim10-1 inh -20, TIM10 inh -31, PfHsp90 yeast 2 7, ATG4B inh 5, SKKanGAS inh -4 and tim23-1 inh 7.
For O=C(COC(=O)c1ccc([N+](=O)[O-])s1)NNC(=O)c1ccccc1 the results were tim10-1 inh 7, TIM10 inh 16, ATG4B inh 2 and tim23-1 inh 27.
`Cc1c(C(=O)NCCSCc2ccc(F)cc2)cnn1-c1ccc(Cl)cc1` gave tim10-1 inh 30, TIM10 inh -26, PfHsp90 yeast 2 -15, ATG4B inh 3, SKKanGAS inh 2 and tim23-1 inh 24.
For CCc1ccc(-c2cc(-c3n[nH]c(=S)n3CC)c3ccccc3n2)cc1 the results were SKKanGAS inh 6.
Screening CC(C)c1ccccc1OCCNC(=O)c1cncc(Br)c1 returned tim10-1 inh 19, TIM10 inh 6, PfHsp90 yeast 2 42, ATG4B inh -2, SKKanGAS inh -5 and tim23-1 inh 22.
For CN(C)S(=O)(=O)c1ccc(NCC2COc3ccccc3O2)c([N+](=O)[O-])c1 (stereo not given) the results were tim10-1 inh 17, TIM10 inh 14, PfHsp90 yeast 2 -9, ATG4B inh 0, SKKanGAS inh -3 and tim23-1 inh 9.
For O=C1NC(=S)S/C1=C\c1ccc(SCc2ccco2)o1 the results were PfHsp90 yeast 2 -25 and ATG4B inh 67*.
Screening COCc1cc(=O)[nH]c(Nc2nc3ccc(C)cc3o2)n1 returned tim10-1 inh 12, TIM10 inh 2, PfHsp90 yeast 2 -2, ATG4B inh 1, SKKanGAS inh 70* and tim23-1 inh 13.
`S=c1[nH]nc(-c2cc(-c3ccccc3)n[nH]2)n1/N=C/c1ccc(Cl)cc1` gave tim10-1 inh 4, TIM10 inh 1, PfHsp90 yeast 2 -16, ATG4B inh 10, SKKanGAS inh 56* and tim23-1 inh 2.
For COc1ccccc1C(=O)CC(=O)C(=O)Nc1cccc([N+](=O)[O-])c1C the results were tim10-1 inh 0, TIM10 inh 24, PfHsp90 yeast 2 0, ATG4B inh -13, SKKanGAS inh 2 and tim23-1 inh 30.
`O=C(N/N=C/c1coc2ccccc2c1=O)c1cc(Br)ccc1O` gave tim10-1 inh 6, TIM10 inh 0, PfHsp90 yeast 2 21, ATG4B inh 4, SKKanGAS inh -2 and tim23-1 inh 34.
